# Several values for one entry are separate records, joined by “and”; a condition that tells them apart may be missing. Equal values may be shown once. Activity calls are given as the source filed them. Entries that show only a call come without a potency. Calls come from the whole dose curve; as a rule, active = well fitted activation curve with a large enough effect in the repeat runs; inconclusive = weak or mixed curves; inactive = flat fitted curve, though single readings scatter.
# Biological target: KiSS-1 receptor (Homo sapiens) (UniProt Q969F8)
# Experiment: Human kisspeptin (KISS1R) small molecule agonists, calcium flux assay in KISS1R-HEK293 cells (AID 1920064)
# Conditions: KISS1R-HEK293, calcium flux fluorescence, agonist; series mostly up to 76.8 µM
# Excerpt: National Center for Advancing Translational Sciences [NCATS]
# Division of Preclinical Innovation [DPI]
# U.S. Environmental Protection Agency [EPA]
# National Institutes of Environmental Health Sciences [NIEHS]
# National Toxicology Program [NTP]
# U.S. Food and Drug Administration [FDA]
# Kisspeptin and its receptor KISS1R play key roles in mammalian reproduction due to their involvement in the onset of puberty and control of the hypothalamic-pituitary-gonadal axis such as regulates GnRH release from the hypothalamus. The kisspeptin/KISS1R system also plays a direct role in peripheral organs (including the ovary, testis, uterus, and placenta) and is implicated in reproductive diseases such as miscarriage and polycystic ovary syndrome (PCOS). Abnormal KISS1R activity is associated with abnormal puberty, infertility, endometriosis, and hormone-dependent tumors. The KISS1 receptor (KISS1R, also called GPR54), a G-protein-coupled receptor (GPCR), acts (through phospholipase C) to increase intracellular inositol trisphosphate and then release intracellular calcium stores. Cell-based KISS1R-HEK293 assay is using HEK293 cells that have been genetically engineered to express the human KISS1R, which activity can be measured by calcium signaling. A compound/drug can activate (agonist) KISS1R that can be monitored by levels of intracellular calcium.
# KISS1R-HEK293 cells developed by Codex Corp contain human KISS1R gene, which was stably integrated into HEK 293 cells. The compound activation can be detected by fluorescence intensity via calcium flux assay. This cell line has been used to screen the Tox21 10K compound library to identify agonists of KISS1R.
# KISS1R-Hek293 cells were dispensed at 1500 cells/4uL/well in 1536-well black wall/clear bottom plates using a multidrop dispenser. After the assay plates were incubated at a 37 C/5% CO2 incubator for 18 hours, 4 microL of Calcium Dye Solution was added to each well. The plates were incubated at 37 C for 1 hour. And then 23 nL of compounds dissolved in DMSO, positive controls, or DMSO only was transferred to the assay plate by a pin tool station. The fluorescence intensity in the plates was measured using FDSS 7000EX kinetic plate reader with a filter set of Ex/Em=480/540 for 3 min at 1 sec intervals. Each test compound was measured at 15 concentrations and in triplicates.
# Potency is the fitted concentration of half-maximal effect.
# Chain of KiSS-1 receptor (Homo sapiens) (Q969F8 whole entry, looked up): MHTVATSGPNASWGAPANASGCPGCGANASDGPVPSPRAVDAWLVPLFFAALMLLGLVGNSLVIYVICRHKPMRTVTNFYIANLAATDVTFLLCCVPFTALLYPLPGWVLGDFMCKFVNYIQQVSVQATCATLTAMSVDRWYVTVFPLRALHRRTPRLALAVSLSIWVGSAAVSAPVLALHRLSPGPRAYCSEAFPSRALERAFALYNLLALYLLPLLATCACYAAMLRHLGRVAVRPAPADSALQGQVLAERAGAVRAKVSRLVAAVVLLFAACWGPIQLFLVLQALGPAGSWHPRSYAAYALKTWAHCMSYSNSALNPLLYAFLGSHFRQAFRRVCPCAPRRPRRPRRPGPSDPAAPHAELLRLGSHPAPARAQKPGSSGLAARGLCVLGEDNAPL
row,Compound,Potency
1,Oc1c(Cl)cc(Cl)c(Cl)c1Cc1c(O)c(Cl)cc(Cl)c1Cl,inactive
2,O=C(O)c1ccc(C(=O)O)cc1,inactive
3,CC1=C(/C=C/C(C)=C/C=C/C(C)=C/CO)C(C)(C)CCC1,inactive
4,CCN(CC)C(=O)c1cccc(C)c1,inactive
5,CC1=CC(C)(C)Nc2ccccc21,inactive
6,Cc1cccc(C(=O)O)c1,inactive
7,CCOC(=O)NNc1nncc2ccccc12,inactive
8,C[C@]12CCC(=O)C=C1CC[C@@H]1[C@@H]2C(=O)C[C@@]2(C)[C@H]1CC[C@]2(O)C(=O)CO,inactive
9,CC(C)OC(=O)COc1ccc(Cl)cc1Cl,inactive
10,CC(CCC(=O)O)(c1ccc(O)cc1)c1ccc(O)cc1,inactive
11,CCc1ccc(O)cc1,inactive
12,CC(=O)O[C@]1(C(C)=O)CC[C@H]2[C@@H]3C=C(Cl)C4=CC(=O)CC[C@]4(C)[C@H]3CC[C@@]21C,inactive
13,Cn1cc[nH]c1=S,inactive
14,CCN(CC)C(=S)SSC(=S)N(CC)CC,inactive
15,CCNC(=S)NCC,inactive
16,CC12CCC(CC1)C(C)(C)O2,inactive
17,CCN=c1cc2oc3cc(NCC)c(C)cc3c(-c3ccccc3C(=O)OCC)c-2cc1C,17.3 µM (active) and 21.9 µM (active)
18,CCCCCCCCCCCC[N+](C)(C)C,inactive
19,CCCCC(CC)COC(=O)c1ccc(C(=O)OCC(CC)CCCC)cc1 (stereo not given),inactive
20,CCCCCCCCCCO,inactive

row,Compound,Potency
1,CCC(C)(C)C(=O)O[C@H]1C[C@@H](C)C=C2C=C[C@H](C)[C@H](CC[C@@H]3C[C@@H](O)CC(=O)O3)[C@H]21,inactive
2,CCC(=O)/C=C/C1C(C)=CCCC1(C)C (stereo not given),inactive
3,NC(=O)OCC(COC(N)=O)c1ccccc1,inactive
4,CC(C)Cc1ccc(C(C)C(=O)O)cc1 (stereo not given),inactive
5,CCCCCCCCCCCCc1ccccc1,inactive
6,OC[C@H]1O[C@H](O[C@]2(CCl)O[C@H](CCl)[C@@H](O)[C@@H]2O)[C@H](O)[C@@H](O)[C@H]1Cl,inactive
7,O=S(=O)(O)c1ccc(O)cc1,inactive
8,COc1ccc(C(=O)c2ccccc2O)c(O)c1,inactive
9,CC(=O)OC/C=C(\C)CCC=C(C)C,inactive
10,O=C(Nc1ccccc1SSc1ccccc1NC(=O)c1ccccc1)c1ccccc1,inactive
11,CC(C)CC(=O)CC(C)C,inactive
12,CC(C)(C)[C@@H](O)[C@@H](Cc1ccc(Cl)cc1)n1cncn1,inactive
13,CC1(C)[C@@H](O[C@H]2O[C@H](C(=O)O)[C@@H](O)[C@H](O)[C@H]2O[C@@H]2O[C@H](C(=O)O)[C@@H](O)[C@H](O)[C@H]2O)CC[C@]2(C)[C@H]3C(=O)C=C4[C@@H]5C[C@@](C)(C(=O)O)CC[C@]5(C)CC[C@@]4(C)[C@]3(C)CC[C@@H]12,inactive
14,Cc1ccc(S(=O)(=O)O)cc1,inactive
15,C/C=C1/CC2C=CC1C2 (stereo not given),inactive
16,c1ccc(Oc2ccccc2)cc1,inactive
17,CN1C(C(=O)Nc2ccccn2)=C(O)c2ccccc2S1(=O)=O,inactive
18,O=C1C(c2[nH]c3ccccc3c2O)=Nc2ccccc21,inactive
19,c1ccc2ccccc2c1,inactive
20,Cc1ncc([N+](=O)[O-])n1C,inactive
